CYP2C19 inh – blocks human cytochrome P450 2C19; 96,000 tested, 21% active; P33261; CYP2C19 Supersomes, luciferin-H EGE luminescence, 30 min; inhibition, % at 5 µM;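 active means CYP2C19 inhibition above a set limit at 5 µM in the primary screen, cut at about 50% in these data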;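 further: plate controls were negative control wells for no effect and 2.5 mM tranylcypromine positive control for full effect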
Target sequence (P33261 whole entry, looked up): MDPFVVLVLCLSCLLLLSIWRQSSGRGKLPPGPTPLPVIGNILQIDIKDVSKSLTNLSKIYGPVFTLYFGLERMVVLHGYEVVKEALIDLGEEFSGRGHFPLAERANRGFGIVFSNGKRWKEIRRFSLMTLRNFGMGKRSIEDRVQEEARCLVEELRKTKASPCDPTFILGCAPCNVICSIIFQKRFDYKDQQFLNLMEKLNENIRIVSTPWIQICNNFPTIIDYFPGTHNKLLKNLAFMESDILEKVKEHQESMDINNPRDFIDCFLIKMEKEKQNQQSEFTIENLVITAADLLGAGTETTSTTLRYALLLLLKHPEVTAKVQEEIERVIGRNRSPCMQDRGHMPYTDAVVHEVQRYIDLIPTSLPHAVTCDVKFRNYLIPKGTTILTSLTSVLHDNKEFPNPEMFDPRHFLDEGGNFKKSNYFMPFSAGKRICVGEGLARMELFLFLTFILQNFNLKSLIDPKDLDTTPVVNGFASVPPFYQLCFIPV
CYP2C19 act – increases human CYP2C19 enzyme activity | P33261 | recombinant CYP2C19, luciferin-H EGE luminescence; hits give high values; 0 = fully inhibited enzyme, 1 = untreated enzyme | activation factor at 5 µM | 96,000 tested, under 10 active;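 active means activation factor of at least 2 at 5 µM in the primary screen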;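 further: 0 = wells with 2.5 mM tranylcypromine and 1 = vehicle-only wells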
CYP2C9 act – increases human cytochrome P450 2C9 activity; P11712; recombinant CYP2C9, luciferin-H conversion, luminescence; hits give high values; factor 1 = untreated enzyme, 0 = blocked; activation factor at 5 µM; 96,000 tested, 1.4% active;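 active means activation factor of 2 or more for CYP2C9 at a 5 µM dose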;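 further: 0 = sulfaphenazole-blocked wells and 1 = vehicle-only wells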
CYP2C9 inhib – human CYP2C9 inhibition; P11712; CYP2C9 Supersomes, luciferin-H conversion, luminescence; inhibition, % at 5 µM; 96,000 tested, 20% active; AID 777;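 active means blocking of liver enzyme CYP2C9 beyond about 50% at 5 µM, limit read from the data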
Cav32 inh – inhibitors of human Cav3.2 T-type calcium channel | O95180 | Cav3.2-expressing cells, Fluo-4 calcium fluorescence FDSS; hits give low values | B-score at 10 µM | 100,000 tested, 4% active | AID 449739;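 active means single-dose well whose peak fluorescence ratio is a statistical outlier from its plate by either plate-standardised score or position-corrected B-score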
* = called active by the depositor; . = no result given. Sampled rows, rich in hits. Any-hit rate of the full collection: about 27%.

SMILES	CYP2C19 inh	CYP2C19 act	CYP2C9 act	CYP2C9 inhib	Cav32 inh
O=C1C=C(c2ccccc2)C(O)(c2ccccc2)C1 (configuration not stated)	22	0.8	0.9	10	0.69
CC(C)C(NC(=O)C1CCCCC1)C(=O)NC1CCN(Cc2ccccc2)CC1 (configuration not stated)	0	1	1.1	-6	0.97
COc1ccc(NC(=O)CN(C)C(=O)c2ccc(C)s2)cc1	0	1	1	1	0.21
Cn1c(=O)c2cc(S(=O)(=O)NCCC(=O)NCC3CCCO3)ccc2n(C)c1=O (configuration not stated)	6	0.9	0.8	15	0.26
Cc1ccc(-c2noc(CNCCCN(C)C)n2)cc1	10	0.9	0.9	10	0.75
C/C(N)=C(/C#N)C(=O)COC(=O)CSc1ccccc1	48	0.5	0.6	40	-0.18
COCCNc1oc(-c2ccc(Cl)cc2)nc1C#N	79*	0.2	0.3	73*	-0.11
Cc1c2cnn(-c3ccccc3)c(=O)c2c(C)n1CCCC(=O)N1CCN(c2ncccn2)CC1	41	0.6	0.6	36	5.5*
COc1ccccc1Oc1nc(-c2ccccc2)cc(C)c1S(C)(=O)=O	10	0.9	0.9	12	-2.1
O=C1C=C(Nc2ccc(O)cc2)CC(c2ccco2)C1 (configuration not stated)	.	.	.	.	0.16
CC1Oc2ccccc2N(CC(=O)N2CCCc3ccccc32)C1=O (configuration not stated)	44	0.6	0.7	33	-0.086
O=C(COC(=O)c1ccccc1)c1ccc(Br)cc1	56*	0.4	0.9	13	-2.2
Cc1cccc(-c2onc3ccc(C4(C)OCCO4)cc23)c1	88*	0.1	0.1	93*	-1.7
CCCn1c(-c2cccs2)nc2ccccc21	30	0.7	1	3	-1
CC/C(=N\NC(=O)c1csc(C)c1C)c1cccs1	75*	0.3	0.9	14	-1.7
Cc1nn(C(C)(C)C)c(OC(=O)c2ccc3c(c2)OCO3)c1Sc1ccccc1	27	0.7	0.6	42	-4.9*
Cc1cc(NC(=O)CCC(=O)N(c2ccccc2)C2(C(=O)NC3CCCCC3)CCCC2)no1	14	0.9	0.8	24	-2.8
CCOC(=O)N1CCN(Cc2c(F)cccc2F)CC1	76*	0.2	0.6	36	-1.1
Cc1ccc2nsnc2c1S(=O)(=O)N1CCCC1	37	0.6	1.3	-33	0.04
CCOc1cc(CNc2ccc3cn[nH]c3c2)ccc1OC	88*	0.1	0.3	75*	-1.7
O=C(NCc1cccs1)C1CCCN(S(=O)(=O)c2ccc3c(c2)OCO3)C1 (configuration not stated)	14	0.9	2.1*	-110	2.2
CCOC(=O)c1cnc2cc(Cl)c(OC)cc2c1NCC1CCCO1 (configuration not stated)	28	0.7	0.3	70*	0.34
CCOC(=O)c1c(C)nc2sc3c(=O)n(-c4ccc(OC)cc4)nnc3c2c1-c1ccc(OC)cc1	31	0.7	0.7	26	1.5
N#Cc1c(N)nc(SCC(=O)NCc2ccc3c(c2)OCO3)c(C#N)c1-c1cccs1	26	0.7	0.3	74*	0.44
CC(=O)c1c(C)oc2ccc(NS(=O)(=O)c3ccc(O)c(C(=O)O)c3)cc12	52*	0.5	0.1	89*	-0.0075
SMILES	CYP2C19 inh	CYP2C19 act	CYP2C9 act	CYP2C9 inhib	Cav32 inh
O=C(O)CCc1ccc(-c2ccccc2)n1CC(=O)O	12	0.9	0.8	17	0.62
CCOC(=O)C1=C(N)N2C(=O)CSC2=C(C(=O)OC)C1	-15	1.2	0.5	46	-0.0082
FC(F)(F)c1ccc(C2[C@H]3CN(CC4CCCCC4)[C@H](c4ccccc4)C34CC2(c2cccnc2)C4)cc1 (some centres not stated)	.	.	.	.	-0.24
OC1(c2ccc3ccccc3c2)CCN(Cc2ccccc2)C1 (configuration not stated)	80*	0.2	0.8	19	-1.7
Cc1cccc(-n2ncc3c(N(C)Cc4ccccc4)ncnc32)c1	.	.	.	.	0.24
CC(Oc1ccccc1)C(=O)Nc1ccc(C(N)=O)cc1 (configuration not stated)	48	0.5	0.7	28	0.71
S=C(NCc1cccnc1)Nc1ccc(Cl)c(Cl)c1	92*	0.1	0	98*	-0.4
CCn1cc(C(=O)NCc2ccco2)c(=O)c2cc(S(=O)(=O)N3CCc4ccccc4C3)ccc21	36	0.6	0.2	78*	-2.3
COc1ccc(S(=O)(=O)N2CC3CCCN3c3ccc(C(F)(F)F)cc32)cc1 (configuration not stated)	73*	0.3	0.7	32	-0.22
O=C(NOC(=O)c1cc(Br)ccc1Cl)c1cccs1	-6	1.1	1	-4	-0.12
Cc1cccc(Cn2c(SCCN3CCCCC3)nc3c2c(=O)[nH]c(=O)n3C)c1	.	.	.	.	1.2
Cn1ncc(C#N)c1NC(=O)c1cc(-c2ccccc2Cl)on1	-1	1	0.8	19	0.36
COc1ccc(CCNC(=O)C2CCN(S(=O)(=O)c3ccc(OC)c(OC)c3)CC2)cc1	2	1	1.3	-30	-0.14
CCOC(=O)C1=C(C)OC(N)=C(C#N)C1c1cc(Cl)c(OCC(N)=O)c(OC)c1 (configuration not stated)	41	0.6	0.1	89*	-0.13
CC(C(=O)Nc1ccccc1Sc1ccccc1)N(c1ccccc1)S(C)(=O)=O (configuration not stated)	41	0.6	0.5	54*	.
Cc1ccc(C(=O)Nc2ncc3c(Cl)cccc3n2)cc1	34	0.7	0.7	26	-0.21
Cc1nc(SCc2cccc(Oc3ccccc3)c2)n[nH]1	40	0.6	0.7	26	-2
Fc1c(F)c(C(F)(F)F)c(F)c(F)c1N/N=C\c1cccs1	2	1	0.9	5	0.5
O=C1CN(C(=O)CSc2nnc(C3CC3)n2-c2ccccc2)c2ccccc2N1	12	0.9	0.9	11	1.1
C=CCN(CC=C)CC(O)Cn1c2ccccc2c2ccccc21 (configuration not stated)	73*	0.3	0.7	30	-3.4*
Cc1nc(C)c(C(=O)N/N=C/c2cn(C)c3ccccc23)s1	53*	0.5	1.2	-24	-0.25
CC(C)(C)C(=O)Cn1c(=N)n(Cc2ccccc2Cl)c2ccccc21	-2	1	1	4	-5*
O=C1[C@H]2[C@@H](C(=O)N1c1cc(Cl)cc(Cl)c1)[C@]1(C(=O)Nc3ccccc31)N1CCC[C@@H]21	52*	0.5	0.1	90*	-1.9
CCCCN(CC)c1nc(N)c(C#N)c(CC#N)c1C#N	64*	0.4	0.1	85*	-0.66
O=S(=O)(NCc1cccs1)c1cccc(S(=O)(=O)N2CCCCC2)c1	52*	0.5	0.8	21	-0.63
CCOC(=O)c1cnc(SC)nc1Oc1cccc(NC(=O)c2ccc(Cl)cc2)c1	5	0.9	0.6	42	-3.1
Cc1nc2c(-c3ccc(F)cc3)c(C)nn2c(C)c1CCC(=O)N1CCN(c2ccc(F)cc2)CC1	62*	0.4	0.3	67*	-6.2*
Cc1ccc(NS(=O)(=O)c2ccc(NC(=O)C3CCCO3)cc2)cc1 (configuration not stated)	91*	0.1	0.1	85*	0.64
N#CC1=C(N)n2c(s/c(=C\c3ccco3)c2=O)=C(C#N)C1c1ccco1 (configuration not stated)	5	0.9	0.5	51*	-0.17

Source: PubChem BioAssay
